Reference: PubChem BioAssay (NCI)
This is part of a sample that, as a whole, favours compounds with a hit. Of some 83,000 tested, about 20% had one in any assay.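 In brief: 96-well plates, 48 h treatment, single concentration, percent growth endpoint.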 A number with no mark means an inactive call. Calls of active or inactive are those of the source. How the source made its calls: active means growth percent below 10; inactive means the rest.

Legend:
Assay in all cases: NCI-60 one-dose screen, 48 h (100 = growth as untreated, 0 = no growth, -100 = all killed)
Conditions in all cases: 10 µM unless noted
HCT-15 colon = test system: HCT-15 colon
HT29 colon = test system: HT29 colon
SNB-75 CNS = test system: SNB-75 CNS
SNB-19 CNS = test system: SNB-19 CNS
U251 CNS = test system: U251 CNS
PC-3 prostate = test system: PC-3 prostate
SK-MEL-5 melanoma = test system: SK-MEL-5 melanoma
UACC-62 melanoma = test system: UACC-62 melanoma
LOX IMVI melanoma = test system: LOX IMVI melanoma
SK-MEL-28 melanoma = test system: SK-MEL-28 melanoma
SK-MEL-2 melanoma = test system: SK-MEL-2 melanoma
EKVX NSCLC = test system: EKVX NSCLC
SN12C renal = test system: SN12C renal
UO-31 renal = test system: UO-31 renal
TK-10 renal = test system: TK-10 renal
ACHN renal = test system: ACHN renal
CAKI-1 renal = test system: CAKI-1 renal
A498 renal = test system: A498 renal
CCRF-CEM leukemia = test system: CCRF-CEM leukemia
MOLT-4 leukemia = test system: MOLT-4 leukemia

SMILES	growth (HCT-15 colon) [%]	growth (HT29 colon)	growth (SNB-75 CNS)	growth (SNB-19 CNS) [%]	growth (U251 CNS)	growth (PC-3 prostate) [%]	growth (SK-MEL-5 melanoma) [%]	growth (UACC-62 melanoma) [%]	growth (LOX IMVI melanoma)	growth (SK-MEL-28 melanoma) [%]	growth (SK-MEL-2 melanoma)	growth (EKVX NSCLC)	growth (SN12C renal) [%]	growth (UO-31 renal)	growth (TK-10 renal) [%]	growth (ACHN renal) [%]	growth (CAKI-1 renal) [%]	growth (A498 renal)	growth (CCRF-CEM leukemia)	growth (MOLT-4 leukemia)
CC(C)=CCCC(C)c1ccc(C)c2c1OCN(CC1CCNCC1)C2 (centres undefined)	39.8	-68.5% (active)	89.3%	78.2	-2.5% (active)	59.4	42.2	63.5	-70.5% (active)	92.5	96.3%	93%	76.7	60.5%	86	92.9	80.2	75.6%	26.7%	34.1%
Cc1cccc2nnc(-c3ccccc3)n12	101	106%	107%	97.1	108%	104	110	99.6	99.4%	112	99.1%	103%	93.7	85.1%	98.1	105	105	96%	99.3%	93.2%
COc1ccc(C(=O)COc2cccc(/C=C3\CSc4ccc(Cl)cc4C3=O)c2)cc1	70.4	72.2%	99.3%	91.3	71.1%	61.9	67.2	71.8	33.1%	114	46.9%	77.9%	90.2	13.1%	118	90.3	69.6	94.4%	-21.3% (active)	7.34% (active)
CCCn1c(N)c(C(=O)CNc2ccc(I)cc2)c(=O)[nH]c1=O	22.7	41.7%	81.8%	88.7	28.8%	60.9	60.2	37.1	18.7%	51.7	-7.88% (active)	77.9%	44.6	30.1%	59	50.7	58.3	49.2%	55.9%	29.2%
c1ccc(-c2oc(-c3ccccc3)c3ccccc23)cc1	108	118%	110%	105	98.9%	82.8	104	98.6	88.5%	125	104%	92.1%	104	110%	114	104	74.7	98.9%	85.5%	95.7%
COc1cccc(/C=N/Nc2nc3ccccc3s2)c1OC	43.1	61.1%	86.5%	83.9	49.1%	46.3	52.6	66.7	47.6%	97.8	81%	95.7%	102	85.1%	64.8	79.7	78.8	121%	77%	74.4%
O=C1C=CC(=O)N1c1ccccc1N1C(=O)C=CC1=O	99.6	99.2%	91.7%	91	108%	97.5	106	87.4	97.2%	114	98.6%	115%	97.5	79.4%	97.3	88	85.2	101%	1.88% (active)	–
COc1ccc(Cl)cc1Nc1nc(C(F)(F)F)ccc1C(=O)N/N=C/c1c(Cl)cccc1Cl	30.6	52.1%	63.5%	55.5	29.1%	48.5	13.4	52.9	32.3%	62.2	28.3%	60.5%	63	31.2%	67.2	39.2	34.9	-21.9% (active)	13.8%	14.4%
Cc1cc(C)nc(NS(=O)(=O)c2ccc(Nc3nc4nc(SCc5ccccc5)nc(-c5ccc(O)cc5)c4c(=O)[nH]3)cc2)n1	109	123%	88.3%	74.9	94.6%	67.7	99.5	83.5	101%	86.3	92%	96%	102	97%	105	104	85.9	90.7%	71.2%	73.8%
COc1ccc(/C=C2/SC(=Nc3c(C)nn(-c4ccccc4)c3N)NC2=O)cc1	33.3	16.6%	5.59% (active)	51.3	40%	29.1	21.2	26.8	33.1%	58.7	39.1%	69.3%	67.9	32.8%	71.6	46.8	23	-54.5% (active)	33.2%	51.6%
COc1ccc(C(=O)COc2cccc(/C=C3\COc4ccc5ccccc5c4C3=O)c2)cc1	88.6	60.8%	-6.64% (active)	66.9	68.3%	48.2	67.6	74.5	57.6%	106	52.6%	45.4%	68.6	-29.5% (active)	125	143	71.9	88.8%	13.3%	44.4%
COc1ccc2c(c1)CC/C(=C\c1ccc(OCC(=O)Nc3nc4ccccc4s3)cc1)C2=O	102	103%	95.2%	100	81.4%	74.1	91.6	86	-88.6% (active)	112	63%	95.9%	88.3	22.2%	112	97.2	79.3	117%	-37% (active)	71.2%
Oc1ccc(/C=N/Nc2nc3ccccc3s2)c(O)c1	30.9	67.3%	28.5%	52.5	25.4%	32.5	40.8	35.8	21.3%	50.7	24%	43.2%	49.9	10.2%	22.9	23.2	12.3	77.9%	27.1%	18.8%
O=C(N/N=C/c1ccc(Cl)cc1Cl)c1ccccc1Nc1cccc(C(F)(F)F)c1	72.5	86.7%	78%	76.1	22.4%	60.5	53.5	65.6	50%	92.2	54.9%	-27.9% (active)	53.3	25.7%	106	35.9	55.5	-7.44% (active)	32.4%	55.8%
BrC1CC(Br)c2c1c1c(c3c2C(Br)CC3Br)C(Br)CC1Br (centres undefined)	97.6	86.7%	68.6%	98.7	88.7%	81.5	99.8	82.4	73.7%	119	115%	101%	109	39.9%	121	87.2	94.5	117%	114%	75.8%
O=CNc1ccc2c(c1)Cc1cc([N+](=O)[O-])ccc1-2	27	37.5%	15.6%	36.2	16.4%	32.3	18.8	29.6	40.8%	57	19.2%	36%	38.9	33.3%	37.6	56.6	29.9	39.2%	20.9%	29.7%
